For 3 molecules, growth inhibition results are on record in PubChem BioAssay (NCI).

Compounds without any hit were thinned out: in the full panel of roughly 79,000, 15% have a hit. Values without a mark were called inactive. The source made the active and inactive calls. No stated cut-off is given here; in the data, active means growth inhibition above about 70%; inactive means the rest.

The nature of assay [1]: NCI Yeast Anticancer Drug Screen. Data for the rad50 strain (AID 155).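 Further: 0% = growth of vehicle-only cultures of the same strain.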 Particulars: S. cerevisiae rad50 strain growth inhibition, stronger effect = higher value. A digest of the protocol: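 DNA repair mutant yeast, compound exposure, growth read-out; inhibition is taken relative to vehicle.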
Assay [2] can be described thus: NCI Yeast Anticancer Drug Screen. Data for the mec2-1 strain (AID 157). Conditions: S. cerevisiae mec2-1 strain, stronger effect = higher value. A digest of the protocol:
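Vehicle-treated cultures served as reference for growth inhibition of compound-exposed mec2-1 yeast.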

A short description of assay [3]: NCI Yeast Anticancer Drug Screen. Data for the sgs1 mgt1 strain (AID 161).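 Further: 0% = growth of cultures given vehicle only.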 Particulars: S. cerevisiae sgs1 mgt1 strain, stronger effect = higher value. A digest of the protocol: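 Mutant yeast exposed to compound; growth scored against vehicle-only wells.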
Assay [4] can be described thus: NCI Yeast Anticancer Drug Screen. Data for the cln2 rad14 strain (AID 165).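 Further: 0% = growth equal to vehicle treated cultures.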 Particulars: S. cerevisiae cln2 rad14 strain, stronger effect = higher value. A digest of the protocol:
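Each compound was tested on cln2 rad14 yeast. Inhibition of growth was calculated against vehicle-exposed controls.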

Assay [5] can be described thus: NCI Yeast Anticancer Drug Screen. Data for the bub3 strain (AID 167). Particulars: S. cerevisiae bub3 mutant strain, stronger effect = higher value. A digest of the protocol:
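In this screen, a yeast mutant lacking normal mitotic checkpoint function is challenged with compound. Relative growth versus vehicle gives the inhibition value.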

The nature of assay [6]: NCI Yeast Anticancer Drug Screen. Data for the mlh1 rad18 strain (AID 175). Particulars: S. cerevisiae mlh1 rad18 strain growth inhibition, stronger effect = higher value. A digest of the protocol: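 Vehicle-treated cultures served as the reference for growth inhibition in a yeast strain carrying DNA damage repair alterations exposed to each compound.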
Setting [7] is: at 5.0 µM (retest, dose inferred, filed as 0.5).
The mark [8] stands for this setting: at 50.0 µM (retest, dose inferred, filed as 5.0).

As to `O=Cc1c(I)cc(I)c(O)c1I`, the growth inhibition in assay [1] (setting [7]) is 45%; in assay [1] (setting [8]) it was 88% (active); in assay [1] (at 50.0 µM), 98.6% (active); in assay [2] (setting [7]), 46%; in assay [2] (setting [8]), 99% (active); in assay [2] (at 50.0 µM) it was 98.7% (active). Further, the growth inhibition was 79% (active) in assay [3] (setting [7]); 100% (active) in assay [3] (setting [8]); 97.9% (active) in assay [3] (at 50.0 µM); 42% in assay [4] (setting [7]); 97% (active) in assay [4] (setting [8]); 95.1% (active) in assay [4] (at 50.0 µM). For the same molecule, the growth inhibition in assay [5] (setting [7]) is 44%; in assay [5] (setting [8]) it was 67%; in assay [5] (at 50.0 µM), 96.8% (active); in assay [6] (setting [7]), 56%; in assay [6] (setting [8]) it was 97% (active); in assay [6] (at 50.0 µM), 97.3% (active).
Consider `O=C(N/C(=C\c1ccc(Cl)cc1)c1nc2ccccc2s1)c1ccccc1`, for which the growth inhibition was 34% in assay [1] (setting [7]); 95% (active) in assay [1] (setting [8]); 98.3% (active) in assay [1] (at 50.0 µM); 32% in assay [2] (setting [7]); 97% (active) in assay [2] (setting [8]); 98.1% (active) in assay [2] (at 50.0 µM). In addition, the growth inhibition is 54% in assay [3] (setting [7]); 97% (active) in assay [3] (setting [8]); 98.8% (active) in assay [3] (at 50.0 µM); 15% in assay [4] (setting [7]); 96% (active) in assay [4] (setting [8]); 98% (active) in assay [4] (at 50.0 µM). Further, the growth inhibition was 30% in assay [5] (setting [7]); 97% (active) in assay [5] (setting [8]); 96.7% (active) in assay [5] (at 50.0 µM); 28% in assay [6] (setting [7]); 95% (active) in assay [6] (setting [8]); 97.8% (active) in assay [6] (at 50.0 µM).
Regarding `OC1c2cccn2-c2cc(Cl)ccc2SC1c1ccccc1` (centres undefined), the growth inhibition in assay [1] (setting [7]) is 2%; in assay [1] (setting [8]) it was 97% (active); in assay [1] (at 50.0 µM), 97% (active); in assay [2] (setting [7]) it was 1%; in assay [2] (setting [8]), 98% (active); in assay [2] (at 50.0 µM) it was 82.3% (active). Further, the growth inhibition is 15% in assay [3] (setting [7]); 97% (active) in assay [3] (setting [8]); 96.2% (active) in assay [3] (at 50.0 µM); -7% in assay [4] (setting [7]); 97% (active) in assay [4] (setting [8]); 93.2% (active) in assay [4] (at 50.0 µM). The growth inhibition in assay [5] (setting [7]) is 24%; in assay [5] (setting [8]) it was 97% (active); in assay [5] (at 50.0 µM), 95.6% (active); in assay [6] (setting [7]) it was 8%; in assay [6] (setting [8]) it was 97% (active); in assay [6] (at 50.0 µM) it was 94.8% (active).
